SKKanGAS inh – S. pyogenes SKKanGAS growth inhibitors in kanamycin, primary screen, streptokinase expression inhibitor project, SKKanGAS strain, BacTiter-Glo luminescence; 6 h; inhibition, % at 7.5 µM; actives 1.3% (n = 300,000);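 active = mean replicate score, as percent of positive control median, at least 50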;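 note: strain carries kanamycin resistance gene driven by streptokinase promoter and grows in 40 µg/ml kanamycin; loss of luminescence reflects streptokinase promoter inhibition or plain growth inhibition; 0% = median of DMSO wells and 100% = positive control at its reference dose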
TIM10 inh – growth inhibitors of isogenic TIM10 control yeast, primary screen, counter-screen for tim10-1 yeast inhibitor project, luminescence, uHTS. S. cerevisiae TIM10 strain growth, BacTiter-Glo luminescence, 24 h. inhibition, % at 10 µM. actives 1.4% (n = 330,000). AID 463195, 2010;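 active = inhibition of 40% or more at the single tested concentration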;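 note: wild-type TIM10 isogenic control strain grown at permissive 25 °C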
tim10-1 inh – growth inhibitors of tim10-1 mutant yeast, primary screen, luminescence, uHTS | actives 2.2% (n = 330,000) | inhibition, % at 20 µM | S. cerevisiae tim10-1 ts strain growth, BacTiter-Glo, 24 h;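 active = inhibition of at least 40%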;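 note: mutant grown at 25 °C; 0% = DMSO wells with yeast and 100% = wells holding no yeast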
PfHsp90 set2 – growth inhibition of PfHsp90-expressing yeast, primary screen, antimalarial PfHsp90 inhibitor project, S. cerevisiae, BacTiter-Glo luminescence, single point, set 2 | BacTiter-Glo ATP, 48 h; yeast lacking PDR1 and PDR3 efflux regulators | inhibition, % at 9.4 µM | actives 0.32% (n = 310,000) | AID 504621, 2011;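 active = every replicate shows inhibition above about 80%, whatever the replicate mean, limit read from the data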;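 note: 0% = DMSO neutral controls and 100% = 20 µM radicicol positive controls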
tim23-1 inh – growth inhibitors of tim23-1 mutant yeast, primary screen, luminescence, uHTS; inhibition, % at 20 µM; actives 1.3% (n = 330,000); S. cerevisiae tim23-1 growth, BacTiter-Glo luminescence, 24 h;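 active = growth inhibition of the mutant yeast at or above 50%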;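 note: temperature-sensitive mutant grown at 25 °C; plate controls were DMSO-treated mutant yeast for no effect and medium wells lacking yeast for full effect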
tim23-1 confirm – tim23-1 mutant yeast growth inhibitors, confirmation, luminescence, single concentration. S. cerevisiae tim23-1 growth, BacTiter-Glo luminescence, 24 h. inhibition, % at 20 µM. shares compounds with tim23-1 inh. actives 83% (n = 4,400);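 active = inhibition above about 39% in either of two replicate wells at 20 µM, limit read from the data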;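 note: temperature-sensitive tim23-1 mutant grown at 25 °C; 0% = DMSO wells with yeast and 100% = medium wells without yeast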
Starred values were filed as active, the others as inactive; x = no result shown. Compounds with a hit are over-represented: about 4.4% of the library has one in this group of screens.

SMILES	SKKanGAS inh	TIM10 inh	tim10-1 inh	PfHsp90 set2	tim23-1 inh	tim23-1 confirm
Cn1c(C(=O)NCCc2c[nH]c3ccccc23)cc2sccc21	2	24	19	-5	57*	57*
Cc1nc([N+](=O)[O-])c(C(=O)OCc2ccccc2)n1C	4	8	8	x	12	x
CC(=O)OC1[C@H](Oc2c(O)c(C)c3c4c2[C@@H](C)CC[C@@H]4[C@@H](C)C[C@@H]3C=C(C)C)OC[C@@H](O)[C@@H]1O (stereo partly specified)	x	7	9	-83	6	x
O=S(=O)(N/N=C\C=C\c1ccccc1)c1ccc(Br)cc1	8	18	34	53	56*	42*
CCN1C=C(C(C)=O)C(=O)CC1	x	x	x	-22	x	x
NC(=S)N/N=C/c1coc2ccc(Br)cc2c1=O	1	34	18	-6	78*	75*
COc1ccc(C(=O)N2CCCc3ccccc32)cc1	0	-11	25	1	4	x
O=S1(=O)N[C@@H](Cc2ccccc2)COc2cc(Br)ccc21	x	3	26	11	70*	42*
Cc1ccc(C(=O)NC(=S)Nc2ccccc2C(F)(F)F)cc1C	37	-14	23	-1	3	x
Cc1cc2ccccn2c1C(=O)c1cccc([N+](=O)[O-])c1	7	-7	10	-12	28	x
COc1ccccc1N1CCN(C(=O)c2cc3ccccc3[nH]2)CC1	4	24	26	-17	52*	48*
CCc1sc(C(=O)Nc2nccs2)cc1C	59*	6	25	-4	54*	58*
CC1CCN(S(=O)(=O)c2ccc(NC(=O)c3ccccc3F)cc2)CC1	1	31	35	10	52*	45*
C=CCn1c(=O)n2ncnc2c2c3c(sc21)CCCC3	-6	x	x	-12	x	x
Cc1cc(C)n2nc(C)c(-c3ccc(Cl)cc3)c2n1	3	14	16	-3	52*	30
O=C1C=C(c2ccc3ncccc3c2)C[C@@H](c2ccc(Cl)cc2)C1	x	9	0	-4	52*	28
CCc1ccc(N2CC(C(=O)Nc3cccc(C(=O)NC4CC4)c3)CC2=O)cc1 (stereo unspecified)	x	3	15	-8	1	x
O=C(NN=C1c2ccccc2-c2ccccc21)c1ccccc1	37	34	19	-30	50*	66*
Cc1ccccc1Nc1c(-c2ccccn2)nc2ccccn12	-2	25	-11	-11	47	x
N#Cc1ccc(C(=O)NC(=S)NC2CCCCC2)cc1	x	32	10	1	65*	41*
CCCCCC(=O)c1ccc(O)cc1O	-4	33	25	-34	54*	47*
CCOC(=O)c1cccnc1SCc1cc(=O)n2ccccc2n1	7	-5	17	4	71*	65*
c1ccc(N=Nc2cn[nH]c2-c2ccco2)cc1	1	25	27	-48	51*	47*
Oc1ccc(Cl)cc1CNCc1ccc(F)c(F)c1	x	12	6	-28	53*	37
O=C(NNc1cc(Cl)ccc1Cl)c1cccs1	5	-7	8	-22	14	x
SMILES	SKKanGAS inh	TIM10 inh	tim10-1 inh	PfHsp90 set2	tim23-1 inh	tim23-1 confirm
O=C(N/N=C/c1c[nH]c2ccccc12)c1cccc(Cl)c1	-6	7	-5	18	14	x
O=c1c(-c2ccccc2)c(-c2ccccc2)oc2cc(O)cc(O)c12	5	30	22	123*	55*	-24
O=C(/C=C/c1ccccc1Br)c1ccc2c(c1)OCO2	-15	2	5	0	28	x
Clc1cncc(Cl)c1N/N=C/c1ccncc1	-3	18	0	2	54*	25
Cc1cc(Br)ccc1NC(=O)CNC(=O)CN(C)C1CCS(=O)(=O)C1 (stereo unspecified)	x	4	-6	18	-9	x
CC(C)=CCc1cc(-c2oc3cc(O)cc(O)c3c(=O)c2O)ccc1O	31	-34	8	x	51*	51*
COc1ccc(C)cc1NC(=O)c1cc(S(=O)(=O)N2CCCCC2)ccc1N1CCOCC1	x	15	20	10	25	x
COc1ccc(S(=O)(=O)Nc2ccc3c(c2)C(=O)N([C@H](C)CO)C[C@H](C)[C@@H](CN(C)C(=O)NC(C)C)O3)cc1	x	0	0	19	-7	x
CC1(c2nnc(Cc3ccccc3)o2)CC(c2cccc([N+](=O)[O-])c2)=NO1 (stereo unspecified)	-4	5	1	6	13	x
OC(CNCc1cccnc1)COc1ccc2ccccc2c1 (stereo unspecified)	-5	-11	-7	-7	-5	x
Cc1cccc(C(=O)Oc2cccc3c(O)cccc23)c1	9	21	0	-14	69*	51*
Nc1ccc(-c2nc3ccc(N)cc3[nH]2)cc1	-4	9	-19	11	10	x
CC12C=CC(=O)C=C1CCC1C2C(=O)CC2(C)C1CCC2(O)C(=O)CO (stereo unspecified)	x	x	x	3	x	x
O=C(COC(=O)c1ccc(O)cc1O)c1ccc(Cl)cc1	17	-24	-14	-14	63*	43*
Cc1ccc(N(C(=O)c2cnccn2)C(C(=O)NC2CCCCC2)c2ccc(O)cc2)cc1 (stereo unspecified)	9	-4	17	-19	4	x
COc1ccc(N=CC2=C(Nc3ccc(OC)cc3)c3c(C)nn(-c4ccccn4)c3CC2)cc1	x	17	20	x	51*	52*
COc1cc2nc(-c3ccc(Br)o3)oc(=O)c2cc1OC	-6	31	27	-8	19	x
O=C(Nc1ccc(NC(=O)c2cccs2)c(Cl)c1)c1cccs1	-2	28	8	10	51*	65*
C/C=C(/CCC1NCCc2c1[nH]c1ccccc21)[Si](C)(C)C (stereo unspecified)	x	x	x	-24	x	x
CCc1cc2c3c(c1)C(C)CC(C)(C)N3C(=O)/C2=C1\SC(=O)NC1=O (stereo unspecified)	26	18	23	20	59*	50*
CNC(=O)c1c(C)nc(SCC(=O)NCc2ccc(OC)cc2)c(C#N)c1-c1ccco1	-7	7	7	5	3	x
Cc1ccc(NC(=O)Cc2nc(COC(=O)Cc3cccc(C(F)(F)F)c3)cs2)cc1	x	11	2	-7	7	x
Cc1cccc(CSc2nnc(-c3ccccn3)n2N)c1	3	16	5	17	22	x

From PubChem
